In PubChem BioAssay (NCATS):
Results filed as inconclusive are left out. The source made the active and inactive calls. The call rests on the fitted dose curve; in most records, active means well fitted curve in the direction sought with a large enough effect; inconclusive means small, poorly fitted or top-dose-only effect, or another doubt; inactive means no such curve, though single readings can be large; an effect the other way counts as inactive or inconclusive.

Columns and labels:
[1] = Confirmatory screen GU Rhodamine qHTS for Zika virus inhibitors qHTS (AID 1347157); settings: purified enzyme assay, Rhodamine110 substrate fluorescence, 15 min; further: potency means the concentration at half of the fitted maximal effect; nearly all actives have a fitted effect of over 70% in size
In short: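 Unlinked NS2B/NS3, 25 nM; Rhod110 peptide, 1.5 microM; compounds, up to 114 microM. Reaction run 15 min at RT in 10 mM Tris-HCl pH 8.0, 0.01% Tween 20; kinetic fluorescence change fitted with a 4-parameter Hill model.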

[2] = biological target: Furin (Homo sapiens) (UniProt P09958); test: Furin counterscreen qHTS for Zika virus inhibitors (AID 1347149); settings: furin enzymatic counterscreen, fluorogenic substrate; series mostly up to 114 µM; further: nearly all actives have a fitted effect of over 70% in size; further: potency means the concentration at half of the fitted maximal effect
In short: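 Counterscreen measures cleavage of 2 microM BOC-RVRR-AMC, below its ~15 microM Km, by 5 nM full-length human furin at pH 7.0 after a 15-min compound preincubation. Inhibition derives from the 15-min fluorescence increase at 37C.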

[3] = ZIKV-mCherry secondary qHTS for Zika virus inhibitors (AID 1347158); settings: Vero cells, ZIKV-mCherry infection imaging, 48-72 h; series mostly up to 49.2 µM; further: top concentration of the series differs between compounds
Source text: Assay Submitters (PI): Avindra Nath, Ph.D., National Institute of Neurological Disorders and Stroke (NINDS), Bethesda, MD Radhakrishnan Padmanabhan, Ph.D., Georgetown University (GU), Washington D.C. Zika Virus causes congenital defects, including microcephaly and is associated with Guillain-Barre syndrome, eningoencephalitis and myelitis in infected adult. […] Using a target-based approach, we hope to establish a screening paradigm to uncover novel, cell-active NS2B-NS3 protease (Zika Virus) specific inhibitors from NCATS' collection of small molecules using qHTS. […] Four assay panel was created to identify potential Zika Virus inhibitors. Namely, (1) GU unlinked NS2B-NS3 AMC tagged protease qHTS, (2) GU unlinked NS2B-NS3 Rhodamine tagged protease qHTS, (3) NINDS linked NS2B-NS3 AMC tagged protease qHTS, (4) NINDS linked NS2B-NS3 Rhodamine tagged protease qHTS. Active compounds were re-acquired and re-screened to confirm inhibition. Inhibitors were further screened against various confirmatory and counterscreens in dose response format. […] A DAPI (mCherry counterscreen) which determine Vero cell toxicity was used to exclude false positive compounds. […] Early Translation Branch (ETB) National Center for Advancing Translational Sciences (NCATS), Rockville, MD National Institute of Health (NIH), Bethesda, Maryland
384 well ZIKV-mCherry Assay: We have developed a new orthogonal imaging assay in 384-well plate format, which uses recombinant virus ZIKV-mCherry in Vero cells. Briefly, 30 microL of Vero cells derived from a green monkey cell line, were dispensed by Multidrop Dispenser into a clear solid bottom black 384 well plate (ultracarrier, Perkin Elmer LifeSciences) at a concentration of 5,000 cells per well. The plate was incubated overnight in a CO2 incubator at 37 degrees C. Compounds were delivered as a 126 nL DMSO solution by Kalypsys pintool transfer. Following compound transfer, 10 microL of ZIKV-mCherry was added at an MOI of 1 and incubated in a CO2 incubator for 48-72 hrs at 37 degrees C. After sufficient incubation of infected cells in test plates, 8 microL of 32% PFA was dispensed into assay plates to fix cells and incubated for 20 min at room temperature. Plates were washed 3 times with PBS using BioTek EL406 microplate washer/dispenser. After washing, 30 microL of PBS with 0.01% TX-100 containing Hoechst dye was dispensed into the each well of the plates for nuclear staining. 384-well plates were imaged on an automated, widefield high content imager (INCell 2200, GE Healthcare) using a 10x/0.45 NA lens and standard DAPI (nuclear stain) and mCherry (cy5) excitation and emission filters. The TIFFs were quantitated using the canned Multi Target Analysis protocol (GE Investigator Workstation software v3.7.2). Briefly, nuclei from the DAPI channel were identified using top hat segmentation and a sensitivity setting of 96 and minimum size area of 35 microm2. A recombinant Zika viral infection was monitored in the Cy5 channel (cells) using a 2 microm collar dilation from the nuclear bitmap. mCherry objects with an average nuclear RFU intensity above 450 (3 stdev above mean negative control wells) were considered "mcherry positive" and data was analyzed by percent infection rate.

[4] = system: Zika virus NS2B-NS3 protease (linked construct); test: Confirmatory screen NINDS AMC qHTS for Zika virus inhibitors (AID 1347152); settings: Purified linked NS2B-NS3, AMC substrate fluorescence; series mostly up to 56.6 µM; further: potency means the concentration at half of the fitted maximal effect; nearly all actives have a fitted effect of over 70% in size
In short: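 Purified NS2B-NS3 protease with NS2B hydrophilic domain linked to NS3 protease domain by flexible linker, 1 nM final in 10 mM Tris-HCl pH 8.0, 0.01% Tween 20. Compounds preincubated 15 min, room temperature; Bz-Nle-KRR-AMC 10 microM (Km 18.3 µM); 15-min fluorescence change, 4-parameter Hill fit.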

[5] = system: Zika virus NS2B-NS3 protease (unlinked complex); test: Confirmatory screen GU AMC qHTS for Zika virus inhibitors (AID 1347153); settings: Recombinant NS2B-NS3 protease, AMC substrate fluorescence;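 further: enzyme at 25 nM with substrate at 10 µM below its Km of 18.3 µM; potency means the concentration at half of the fitted maximal effect; nearly all actives have a fitted effect of over 70% in size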
In short: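 Unlinked NS2B-NS3 complex (25 nM) in 10 mM Tris-HCl pH 8.0, 0.01% Tween 20 preincubated 15 min with compound, then 10 microM Bz-Nle-KRR-AMC (Km 18.3 µM). Fluorescence change over 15 min, normalized, Hill-fitted.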

[6] = qHTS of pediatric cancer cell lines to identify multiple opportunities for drug repurposing: Primary screen for Rh30 cells (AID 1347107); settings: Rh30 rhabdomyosarcoma viability, CellTiter-Glo luminescence, 48 h; series mostly up to 46 µM; further: nearly all actives have a fitted effect of over 75% in size
In short: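 Cells (500-1,000/well) in growth media were settled 5 h at 37 degrees C, then given compounds for 48 h. Viability was read as CellTiter-Glo luminescence. Primary runs used MIPE at 11 points (0.78 nM-46 µM) and NPC at 8 points (0.59 nM-46 µM); follow-ups used 11 points.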

[7] = qHTS of pediatric cancer cell lines to identify multiple opportunities for drug repurposing: Primary screen for Rh41 cells (AID 1347108); settings: Rh41 rhabdomyosarcoma viability, CellTiter-Glo luminescence, 48 h; series mostly up to 46 µM
In short: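 Following a 5-hour attachment period, cells at 500-1,000/well received compounds and were cultured for 48 hours. CellTiter-Glo was added and luminescence read to estimate viable, metabolically active cells.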

[8] = system: Zika virus NS2B-NS3 protease; test: Primary screen GU AMC qHTS for Zika virus inhibitors (AID 1347154); settings: Zika NS2B-NS3 unlinked protease, AMC fluorogenic substrate; series mostly up to 54.1 µM; further: nearly all actives have a fitted effect of over 70% in size
In short: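 Unlinked Zika NS2B hydrophilic domain/NS3 protease domain noncovalent complex (25 nM final) in 10 mM Tris-HCl pH 8.0, 0.01% Tween 20, with AMC peptide substrate. Fluorescence (ex 340, em 450 nm) change over 15 min, room temperature; percent inhibition fitted to 4-parameter Hill equation.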

Furin (Homo sapiens), sequence (P09958 whole entry, looked up): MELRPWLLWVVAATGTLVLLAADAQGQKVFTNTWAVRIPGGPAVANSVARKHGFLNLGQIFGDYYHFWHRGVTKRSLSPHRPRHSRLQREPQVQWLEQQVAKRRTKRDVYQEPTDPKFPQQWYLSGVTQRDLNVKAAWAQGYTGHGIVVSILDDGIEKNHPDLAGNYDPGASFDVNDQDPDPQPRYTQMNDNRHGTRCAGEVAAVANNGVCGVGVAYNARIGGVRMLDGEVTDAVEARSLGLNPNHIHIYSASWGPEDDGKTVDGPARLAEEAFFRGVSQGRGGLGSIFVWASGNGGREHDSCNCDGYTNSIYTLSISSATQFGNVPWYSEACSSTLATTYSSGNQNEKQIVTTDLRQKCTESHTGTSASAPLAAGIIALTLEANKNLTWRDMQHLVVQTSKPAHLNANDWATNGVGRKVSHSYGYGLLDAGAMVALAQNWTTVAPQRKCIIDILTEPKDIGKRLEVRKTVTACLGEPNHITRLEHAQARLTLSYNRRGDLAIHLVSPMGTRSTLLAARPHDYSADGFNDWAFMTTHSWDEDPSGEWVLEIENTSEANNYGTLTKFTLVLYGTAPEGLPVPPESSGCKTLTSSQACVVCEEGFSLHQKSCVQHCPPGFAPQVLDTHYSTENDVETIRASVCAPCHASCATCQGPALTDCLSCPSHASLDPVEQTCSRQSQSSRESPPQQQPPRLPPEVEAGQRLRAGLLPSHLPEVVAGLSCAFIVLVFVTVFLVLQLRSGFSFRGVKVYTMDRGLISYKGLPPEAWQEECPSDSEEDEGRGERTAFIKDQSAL

Compound: CC12CCC3C(C)(C)C(O)CCC3(C)C1Cc1c(oc(C(=O)O)cc1=O)O2 (stereo not given)
- Potency [1]: 24.3 µM (active)

Compound: Nc1c(N=Nc2ccc(-c3ccc(N=Nc4cc(S(=O)(=O)O)c5ccccc5c4N)cc3)cc2)cc(S(=O)(=O)O)c2ccccc12
- Potency [2]: 37.3 µM (active)
- Potency [1]: 2.51 µM (active)
- outcome [3]: inactive

Compound: CC1C/C=C/C=C\CCCCC(O)C/C=C/C(=O)O1 (stereo not given)
- Potency [1]: 44.1 µM (active)

Compound: N#CC1C(=O)Nc2scc(-c3ccc(-c4ccccc4O)cc3)c2C1=O (stereo not given)
- Potency [2]: inactive
- Potency [4]: 22.1 µM (active)
- Potency [1]: 3.93 µM (active)

Compound: CCOc1c2c(c(OCC)c3ccccc13)C(=O)N(c1ccc(CC(=O)NS(=O)(=O)c3ccccc3)cc1)C2
- Potency [2]: inactive
- Potency [4]: 44.1 µM (active)
- Potency [5]: 44.1 µM (active)
- Potency [1]: 4.94 µM (active)

Compound: O=S(=O)(O)c1ccc2c(N=Nc3ccc(S(=O)(=O)O)c4ccccc34)c(O)c(S(=O)(=O)O)cc2c1
- Potency [2]: inactive
- Potency [5]: 31.2 µM (active)
- Potency [1]: 10 µM (active)
- outcome [3]: inactive

Compound: CC(=O)OC(C)OC(=O)C(C)c1ccc(-c2ccccc2)c(F)c1 (stereo not given)
- outcome [6]: inactive
- outcome [7]: inactive
- outcome [8]: inactive

Compound: C=C1CC23CCC4[C@@](C)(CCC[C@@]4(C)C(=O)O)C2CCC1C3 (stereo not given in full)
- Potency [1]: 39.3 µM (active)

Compound: CC(C)c1cc2c(c(O)c1O[C@@H]1O[C@H](CO)[C@@H](O)[C@H](O)[C@H]1O)CC1(O)CCC(O)C(C)(C)C1CC2 (stereo not given in full)
- Potency [1]: 17.1 µM (active)

Compound: COc1cccc(-n2nc(C(=O)O)cc2-c2ccc(C3CCCCC3)c(Cl)c2)c1
- Potency [4]: 13.9 µM (active)
- Potency [5]: 12.4 µM (active)
- Potency [1]: 2.21 µM (active)

Compound: CCCCS(=O)(=O)Nc1ncnc(OCCOc2ncc(Br)cn2)c1-c1ccc(Br)cc1
- Potency [1]: 22.1 µM (active)
